Records with an inconclusive call do not appear. Activity calls are given as the source filed them. The call rests on the fitted dose curve; in most records, active means well fitted curve in the direction sought with a large enough effect; inconclusive means small, poorly fitted or top-dose-only effect, or another doubt; inactive means no such curve, though single readings can be large; an effect the other way counts as inactive or inconclusive.
Assays:
[1] = Quantitative High-Throughput drug screen in 47 multiple myeloma cell lines against the NCATS MIPE library collection: H1112_PLB cell viability assay (AID 1918967; further: nearly all actives have a fitted effect of over 30% in size; further: potency means the concentration at half of the fitted maximal effect); conditions: H1112 myeloma cells viability, ATP luminescence, 48 h; series mostly up to 45.8 µM
Method in brief: (§1)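 Approved and investigational drugs from MIPE 4.0 were added by pin tool to 500 cells per well. After 48 hours at 37C, ATP-based CellTiter-Glo luminescence indicated remaining viability.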

[2] = Quantitative High-Throughput drug screen in 47 multiple myeloma cell lines against the NCATS MIPE library collection: Karpas25_ECACC cell viability assay (AID 1918968; further: nearly all actives have a fitted effect of over 35% in size; further: potency means the concentration at half of the fitted maximal effect); conditions: Karpas25 myeloma viability, CellTiter-Glo ATP, 48 h; series mostly up to 45.8 µM
Method in brief: as §1

[3] = Quantitative High-Throughput drug screen in 47 multiple myeloma cell lines against the NCATS MIPE library collection: KMS27_JCRB cell viability assay (AID 1918970); conditions: KMS27 myeloma cells, CellTiter-Glo ATP viability, 48 h; viability (% of DMSO): at 45.8 µM (top of the series); further: nearly all actives have a fitted effect of over 30% in size; further: potency means the concentration at half of the fitted maximal effect
Method in brief: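 Each line is seeded at 500 cells per well and treated with library compounds for 48 hours under 37 °C, 5% CO2. CellTiter-Glo is then added for 5 min at room temperature before median relative luminescence is recorded.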

[4] = Quantitative High-Throughput drug screen in 47 multiple myeloma cell lines against the NCATS MIPE library collection: KMS12PE_JCRB cell viability assay (AID 1918972); conditions: KMS12PE myeloma viability, CellTiter-Glo ATP, 48 h; series mostly up to 45.8 µM; further: nearly all actives have a fitted effect of over 30% in size; further: potency means the concentration at half of the fitted maximal effect
Method in brief: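 Myeloma cell lines, 500 cells per well, exposed to MIPE 4.0 library compounds for 48 h at 37C, 5% CO2. Viability from ATP by CellTiter-Glo luminescence; normalised to DMSO (100%) and media-only (0%) wells.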

[5] = Quantitative High-Throughput drug screen in 47 multiple myeloma cell lines against the NCATS MIPE library collection: MMM1_PLB cell viability assay (AID 1918976); conditions: MMM1 myeloma cells viability, CellTiter-Glo, 48 h; series mostly up to 45.8 µM; further: potency means the concentration at half of the fitted maximal effect; nearly all actives have a fitted effect of over 35% in size
Method in brief: (§2)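 500 cells/well per myeloma line exposed to pinned MIPE 4.0 compounds for 48 h at 37 °C, 5% CO2. Viability read as ATP by CellTiter-Glo luminescence, normalised to DMSO-only (100%) and media-only (0%) wells.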

[6] = Quantitative High-Throughput drug screen in 47 multiple myeloma cell lines against the NCATS MIPE library collection: NCIH929_DSMZ cell viability assay (AID 1918978); conditions: NCI-H929 myeloma viability, CellTiter-Glo ATP, 48 h; series mostly up to 45.8 µM; further: nearly all actives have a fitted effect of over 35% in size
Method in brief: as §2

[7] = Quantitative High-Throughput drug screen in 47 multiple myeloma cell lines against the NCATS MIPE library collection: OCIMY1_PLB cell viability assay (AID 1918979); conditions: OCI-MY1 myeloma viability, CellTiter-Glo ATP, 48 h; series mostly up to 45.8 µM; further: nearly all actives have a fitted effect of over 35% in size
Method in brief: as §2

[8] = Quantitative High-Throughput drug screen in 47 multiple myeloma cell lines against the NCATS MIPE library collection: MM1S_ATCC cell viability assay (AID 1918980); conditions: MM1S myeloma viability, CellTiter-Glo ATP luminescence, 48 h; series mostly up to 45.8 µM; further: nearly all actives have a fitted effect of over 45% in size
Method in brief: as §2

[9] = Quantitative High-Throughput drug screen in 47 multiple myeloma cell lines against the NCATS MIPE library collection: MM1R_ATCC cell viability assay (AID 1918981); conditions: MM1R multiple myeloma cells, CellTiter-Glo viability, 48 h; series mostly up to 45.8 µM; further: nearly all actives have a fitted effect of over 35% in size; further: potency means the concentration at half of the fitted maximal effect
Method in brief: as §2

[10] = Quantitative High-Throughput drug screen in 47 multiple myeloma cell lines against the NCATS MIPE library collection: LP1_DSMZ cell viability assay (AID 1918982); conditions: LP1 myeloma viability, CellTiter-Glo ATP luminescence, 48 h; series mostly up to 45.8 µM; further: nearly all actives have a fitted effect of over 35% in size
Method in brief: as §2

[11] = Quantitative High-Throughput drug screen in 47 multiple myeloma cell lines against the NCATS MIPE library collection: KMS28PE_JCRB cell viability assay (AID 1918983); conditions: KMS28PE multiple myeloma viability, CellTiter-Glo ATP, 48 h; series mostly up to 45.8 µM; further: nearly all actives have a fitted effect of over 35% in size; further: potency means the concentration at half of the fitted maximal effect
Method in brief: as §2

[12] = Quantitative High-Throughput drug screen in 47 multiple myeloma cell lines against the NCATS MIPE library collection: L363_DSMZ cell viability assay (AID 1918984); conditions: L363 myeloma viability, CellTiter-Glo ATP luminescence, 48 h; viability (% of control): at 45.8 µM (top of the series); further: nearly all actives have a fitted effect of over 40% in size
Method in brief: as §2

[13] = Quantitative High-Throughput drug screen in 47 multiple myeloma cell lines against the NCATS MIPE library collection: KMS12BM_JCRB cell viability assay (AID 1918971); conditions: KMS12BM myeloma viability, CellTiter-Glo ATP, 48 h; series mostly up to 45.8 µM; further: nearly all actives have a fitted effect of over 35% in size; further: potency means the concentration at half of the fitted maximal effect
Method in brief: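 Inhibition of cell viability is measured here. Each line was plated at 500 cells per well, treated with MIPE 4.0 drugs, kept 48 hours at 37C, then assayed for ATP content by CellTiter-Glo luminescence.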

[14] = Quantitative High-Throughput drug screen in 47 multiple myeloma cell lines against the NCATS MIPE library collection: MOLP8_DSMZ cell viability assay (AID 1918977); conditions: MOLP8 myeloma viability, CellTiter-Glo ATP luminescence, 48 h; series mostly up to 45.8 µM; further: nearly all actives have a fitted effect of over 45% in size
Method in brief: as §2

[15] = Quantitative High-Throughput drug screen in 47 multiple myeloma cell lines against the NCATS MIPE library collection: KMS34_JCRB cell viability assay (AID 1918985); conditions: KMS34 myeloma viability, CellTiter-Glo ATP luminescence, 48 h; series mostly up to 45.8 µM; further: nearly all actives have a fitted effect of over 40% in size
Method in brief: as §2

[16] = Quantitative High-Throughput drug screen in 47 multiple myeloma cell lines against the NCATS MIPE library collection: KMS20_JCRB cell viability assay (AID 1918973); conditions: CellTiter-Glo ATP, 48 h; series mostly up to 45.8 µM; further: nearly all actives have a fitted effect of over 45% in size
Method in brief: as §1

Measured: Potency

O=C(O)C1=NC(C(=O)O)CC(C=CN2c3cc(O)c(OC4OC(CO)C(O)C(O)C4O)cc3CC2C(=O)O)=C1 (stereo not given)
active: [5] 23.5 µM
not listed: [13] | [14] | [15] | [16]
inactive: all other assays above

CCC[C@@H](NC(=O)[C@@H]1[C@H]2CCC[C@@H]2CN1C(=O)[C@@H](NC(=O)[C@@H](NC(=O)c1cnccn1)C1CCCCC1)C(C)(C)C)C(=O)C(=O)NC1CC1
active: [1] 18.7 µM | [2] 18.7 µM | [4] 14.8 µM | [9] 18.7 µM | [11] 16.6 µM
inactive: [3] | [6]

NC[C@H]1O[C@H](O[C@@H]2[C@@H](O)[C@@H](O[C@H]3O[C@H](CO)[C@@H](O)[C@H](N)[C@@H]3O)[C@H](N)C[C@@H]2N)[C@H](O)[C@@H](O)[C@H]1O
not listed: [5] | [8] | [16]
inactive: all other assays above

CCN(CCO)CCCOc1ccc2c(Nc3cc(CC(=O)Nc4cccc(F)c4)[nH]n3)ncnc2c1
active: [3] 0.0083 µM | [13] 0.209 µM
not listed: [4] | [5] | [9]
inactive: all other assays above

— PubChem BioAssay (NCATS)
